Compounds without any hit were thinned out: in the full panel of roughly 83,000, 20% have a hit.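 Assay: single dose, 48 h. Readout: percent growth (0 = no net growth; negative = cell death). Active: <10.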 Values without a mark were called inactive. Active and inactive are the calls of the source.
Legend:
Assay in all cases: NCI-60 one-dose screen, 48 h (100 = growth as untreated, 0 = no growth, -100 = all killed)
Conditions in all cases: 10 µM unless noted
[1] = system: DU-145 prostate
[2] = system: K-562 leukemia
[3] = system: MALME-3M melanoma
[4] = system: MDA-MB-231 breast
[5] = system: RXF 393 renal
[6] = system: SF-268 CNS
[7] = system: SF-295 CNS
[8] = system: SF-539 CNS
[9] = system: UACC-257 melanoma
[10] = system: M14 melanoma
[11] = system: HCT-15 colon
[12] = system: HT29 colon
[13] = system: SNB-75 CNS
[14] = system: SNB-19 CNS
[15] = system: U251 CNS
[16] = system: PC-3 prostate
[17] = system: SK-MEL-5 melanoma
[18] = system: UACC-62 melanoma
[19] = system: LOX IMVI melanoma
[20] = system: SK-MEL-28 melanoma

SMILES | growth [1] | growth [2] | growth [3] | growth [4] | growth [5] | growth [6] | growth [7] | growth [8] | growth [9] | growth [10] | growth [11] | growth [12] | growth [13] | growth [14] | growth [15] | growth [16] | growth [17] | growth [18] | growth [19] | growth [20]
CCOC(=O)[C@@H](C)C[C@H](Cc1ccccc1)NC(=O)c1csc([C@@H](C[C@H](C(C)C)N(C)C(=O)[C@H](CC)NC(=O)[C@H]2CCCCN2C)OC(C)=O)n1 | 5.21% (active) | 6.71% (active) | 71.7% | 5.4% (active) | 28.8% | 29.1% | 1.53% (active) | -9.33% (active) | 39.1% | -25.7% (active) | 9.87% (active) | 4.72% (active) | 25.4% | 19.7% | 11.7% | 23.8% | -52.9% (active) | 30.9% | 9.39% (active) | 61.8%
C[C@]12CC[C@H]3[C@@H](C[C@@H]4SC(Nc5ccccc5)=N[C@@]45CC(O)CC[C@]35C)[C@@H]1CCC2O (stereo not given in full) | 14.2% | 4.96% (active) | 71.2% | 35.8% | -32.3% (active) | 9.68% (active) | 7.36% (active) | -34.3% (active) | 69.3% | 53.4% | -30.2% (active) | -38.5% (active) | -5.43% (active) | 26.5% | -30.1% (active) | 39.2% | 34.5% | 39.8% | -81.5% (active) | 27.3%
Oc1ccc2c3c1OC1[C@@H](O)CC[C@@]4(O)[C@@H](C2)N(CC2CCC2)CC[C@]314 (stereo not given in full) | 113% | 94.7% | 92.5% | 114% | 97.7% | 105% | 102% | 103% | 97.6% | 103% | 99.2% | 98% | 97.9% | 109% | 96.8% | 94.1% | 92.5% | 108% | 97.3% | 106%
CC12CCC=CC1CCC1C2CCC2(C)C(c3ccc(=O)oc3)CCC12O (stereo not given) | -97.4% (active) | 0.925% (active) | -48.4% (active) | -5.15% (active) | -47.2% (active) | -62.8% (active) | -60% (active) | -90.3% (active) | -70.3% (active) | -30.3% (active) | -71.7% (active) | -66.5% (active) | -56.7% (active) | -99.9% (active) | -77.2% (active) | -19.6% (active) | -56.6% (active) | -65.4% (active) | -83.8% (active) | -31.1% (active)
Cn1cc(C=O)c2nccnc21 | 118% | 101% | 106% | 111% | 112% | 123% | 101% | 108% | 102% | 120% | 114% | 93% | 78.5% | 110% | 97.1% | 107% | 104% | 102% | 94.5% | 94%
O=C(c1ccccc1O)c1[nH]c(Cl)c(Cl)c1-n1c(C(=O)c2ccccc2O)cc(Cl)c1Cl | 19.2% | 6.74% (active) | -25.5% (active) | -31.7% (active) | -19.4% (active) | 4.86% (active) | -25.5% (active) | 7.94% (active) | -24.9% (active) | -0.41% (active) | 9.94% (active) | 4.28% (active) | -1.42% (active) | 9.34% (active) | -11.8% (active) | -13.4% (active) | -77.9% (active) | -22% (active) | 10.5% | 14.2%
C[C@]12CCc3sc(-c4ccccc4O)nc3C1=CC[C@@H]1[C@@H]2CC[C@]2(C)C(=O)CC[C@@H]12 | 107% | 95.8% | 102% | 103% | 107% | 100% | 100% | 105% | 107% | 106% | 98% | 104% | 95.5% | 101% | 102% | 98.9% | 110% | 94.3% | 104% | 113%
COC(=O)[C@@H](C)C[C@H](Cc1ccccc1)NC(=O)c1csc([C@@H](C[C@H](C(C)C)N(C)C(=O)[C@@H](NC(=O)[C@H]2CCCCN2C)C(C(F)(F)F)C(F)(F)F)OC(C)=O)n1 | 11.4% | 8.83% (active) | 65.8% | 6.65% (active) | 46% | 18.3% | 9.85% (active) | -11.1% (active) | 52.4% | -20.3% (active) | 22.3% | 14.4% | 14.9% | 23.2% | 3.74% (active) | 27.2% | -18.5% (active) | 26.4% | 13.5% | 71.5%
COC(=O)[C@@H](C)C[C@H](Cc1ccccc1)NC(=O)c1nc([C@@H](C[C@H](C(C)C)N(C)C(=O)[C@@H](NC(=O)[C@H]2CCCN2C)C(C)C)OC(C)=O)sc1C | 17.7% | 9.29% (active) | 54.4% | 14.1% | 39% | 30.6% | 10.6% | -8.41% (active) | 51.1% | 1.43% (active) | 13.4% | 2.1% (active) | 51.2% | 42% | 5.39% (active) | 17.2% | -20.7% (active) | 46.6% | 25.6% | 65.6%
N#CC1(c2ccccc2)CCN(Cc2ccccc2)CC1 | 107% | 98.3% | 138% | 110% | 105% | 94.9% | 89.9% | 107% | 115% | 106% | 94.1% | 101% | 121% | 114% | 107% | 84.2% | 102% | 110% | 102% | 122%
Cc1cnc(/C=C/C(=O)O)cc1-c1cc2c(cc1C)C(C)(C)CCC2(C)C | 95.7% | 109% | 8.87% (active) | 80.9% | 93.7% | 77.6% | 86.1% | 84.3% | 38.3% | 77.1% | 53.9% | 68.3% | 62.5% | 97.4% | 70.9% | 74.8% | 62.8% | 65.8% | 47.9% | 41.5%
COC(=O)[C@@H](C)C[C@H](Cc1ccccc1)NC(=O)c1nc([C@@H](C[C@H](C(C)C)N(C)C(=O)[C@@H](NC(=O)[C@H]2CC(=O)CCN2C)C(C)C)OC(C)=O)sc1C(C)C | -11.3% (active) | 12.3% | 44.3% | 6.36% (active) | 6.58% (active) | 20% | -1.71% (active) | -18% (active) | 77.6% | -10.3% (active) | 8.84% (active) | -9.41% (active) | 15.7% | 21.2% | 12.1% | 24.3% | -14.3% (active) | 36.4% | 14.7% | 51.8%
O=C1C2CCC1C(N1CCCC1)CC2 (stereo not given) | 107% | 98.8% | 94.7% | 110% | 104% | 102% | 95.5% | 95% | 93% | 101% | 98.6% | 102% | 79.8% | 102% | 100% | 93.1% | 99.9% | 96.6% | 97.8% | 102%
CCOC(=O)CCN(C)C1=Nc2ccc(Cl)cc2C(c2ccccc2)=[N+]([O-])C1 | 106% | 96.8% | 101% | 97.9% | 105% | 99.6% | 102% | 107% | 105% | 113% | 105% | 82% | 99.5% | 99.3% | 100% | 91% | 100% | 93.4% | 99.8% | 121%
COC(C(=O)[C@@H](O)[C@@H](C)O)[C@@H]1Cc2cc3cc(O[C@H]4C[C@@H](O[C@H]5C[C@@H](O)[C@H](O)C(C)O5)[C@H](O)C(C)O4)c(C)c(O)c3c(O)c2C(=O)[C@H]1O[C@H]1C[C@@H](O[C@H]2C[C@@H](O[C@H]3C[C@@H](O)[C@@H](O)C(C)O3)[C@@H](O)C(C)O2)[C@H](O)C(C)O1 (stereo not given in full) | 17.5% | 9.59% (active) | -38.7% (active) | 3.75% (active) | -60.5% (active) | 24.4% | 12.9% | 1.03% (active) | -38.6% (active) | 8.68% (active) | 47.7% | -11.9% (active) | -31.8% (active) | 11.7% | 1.11% (active) | 21.6% | -49.2% (active) | -52.2% (active) | -10.6% (active) | -9.88% (active)

Reference: PubChem BioAssay (NCI)
